Data on 40 compounds can be found in PubChem BioAssay (EPA / NIEHS).

Activity calls are given as the source filed them. The calls were made as follows: active = hit-call score of the fitted dose curve at least 0.9, where 1 is the maximum; inactive = score below 0.9.

Read-out in this experiment: solute carrier (SLC22A1), SLC22A1 (gene 6580)
Description: LTEA_HepaRG_SLC22A1: Life Technologies and Expression Analysis (LTEA) Assay for solute carrier (SLC22A1) using HepaRG (AID 2283524).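 As to AC50: TaqMan qRT-PCR normalized to ACTB GAPDH and POLR2A housekeeping genes.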 The note with it: mRNA level, 48 h; actives raise or lower the signal. The protocol: LTEA_HepaRG is a cell based, multiplexed-readout assay that uses HepaRG, a human liver cell line, with measurements taken at 48 hours after chemical dosing on a 96-well plate.LTEA_HepaRG_SLC22A1 is one of 102 assay component(s) measured in the LTEA HepaRG cell culture assay. It is a marker of NR mediated transport.Data from the assay component LTEA_HepaRG_SLC22A1 was analyzed into 1 endpoint. This assay endpoint, LTEA_HepaRG_SLC22A1, was analyzed with bidirectional fitting relative to DMSO as the negative control and baseline of activity. Using a type of inducible reporter, measures of mRNA induction for gain or loss-of-signal activity can be used to understand regulation of transcription factor activity. To generalize the intended target to other relatable targets, this assay endpoint is annotated to the transporter intended target family, where the subfamily is organic cation transporter.
A total of 1060 chemcials from the ToxCast library were tested in eight-point concentration-response experiments. Cell culture and cytotoxicity assays were conducted at Thermo Fisher Scientific's Custom Services facility (Madison, WI). A single lot of human HepaRG cells (Thermo Fisher Scientific, Frederick, MD) was used for the cell culture experiments. 96-well format collagen type I coated plates of human HepaRG cells were prepared using established methods. Briefly, cryopreserved HepaRG cells were thawed, plated at a density of approximately 100,000 cells/well in HepaRG Thaw, Plate, and General Purpose media (HPRG770, Thermo Fisher Scientific), and incubated for 48 hours. 0.5% DMSO was selected as vehicle control to balance the requisite need of DMSO in HepaRG cultures to maintain differentiation (for example, baseline metabolism, proportions of hepatocytes vs. cholangiocytes), while enabling further hepatic receptor pathway activation (for example, PXR and CAR) in response to chemical exposure. 48 hours after plating, the culture medium was replaced with HepaRG Serum-Free Incudtion Media. Cells were exposed to each test chemical in duplicate and maintained in CO2 incubators for another 48 hours. Chemical plates were thawed to room temperature and 200x concentrations of treatment groups were prepared. 8-point conentration-reponse curves were made with the highest exposure at 100 uM, followed by half-log dilutions, all in 0.5% DMSO. Each test plate contained variouse controls, induction positive controls (1mM phenobarbital), cytotoxicity positive controls ([…] aflatoxin B1), vehicle controls (0.5% DMSO), and total lysis controls (0.5% DMSO). Cell morphology images were taken using an Essen IncuCyte FLR automated microscope, with six 96-well plates imaged in about 24 minutes. Images were captured and exported and JPEG files. Spent culture media was transfered to black-well plates for the LDH assay, and remaining media was sorted at -80 C for later use. Cells were treated with RLT buffer and frozen until shipped for gene expression analysis. Total RNA was isolated from the cell suspension in 75 uL of Buffer RLT (Qiagen, Germantown, MD 20874) by Quintiles/Expression Analysis (Durham, NC) using a custom isolation procedure. Total RNA from each plate well was transferred to a preamplification plate. Fluidigm's 96.96 Dynamic ArrayTM (Fluidigm, Amsterdam, the Netherlands) technology was used for gene expression analyses by quantitative reverse transcription polymerase chain reaction (qRT-PCR, performed by Quintiles/Expression Analysis, Durham, NC)89. Standard TaqManTM Assays (Applied Biosystems/ThermoFisher Scientific, Foster City, CA) were used to assess the expression of 93 genes selected based on their selectivity and sensitivity to important hepatic receptors known to be modulated by environmental chemicals; importance in human hepatocyte functionality; and hepatotoxicity. […]
As to `CCCCOCN(C(=O)CCl)c1c(CC)cccc1CC`, the outcome was inactive.

`CCCCC(O)(Cn1cncn1)c1ccc(Cl)cc1Cl` (stereo not given): the AC50 was 73.6 µM (active).

As to `Cc1cnc(C2=NC(C)(C(C)C)C(=O)N2)c(C(=O)O)c1` (stereo not given), the compound was called inactive.

As to `CS(=O)(=O)c1cc(C(F)(F)F)ccc1C(=O)c1cnoc1C1CC1`, the call was inactive.

Take `COP(=O)(OC)O/C(C)=C/C(=O)N(C)C`: the outcome was inactive.

Turning to `O=P(O)(O)CCCl`, the compound was classed as inactive.

As for `CCCC(=NOCC)C1=C(O)CC(CC(C)SCC)CC1=O` (stereo not given), the compound was classed as inactive.

`CNC(=O)N(C)c1nnc(C(C)(C)C)s1`: the call was inactive.

Regarding `CCN(CC)C(=O)C(C)Oc1cccc2ccccc12` (stereo not given), the AC50 is 70.1 µM (active).

Regarding `COc1ccc(-c2ccccc2)cc1NNC(=O)OC(C)C`, the call was inactive.

`CC1(C)C(C=C(Cl)Cl)C1C(=O)OC(C#N)c1cccc(Oc2ccccc2)c1` (stereo not given): the call was inactive.

With `COc1cc(Cl)c(OC)cc1Cl`, the call was inactive.

With `CO/N=C(/C1=NOCCO1)c1ccccc1Oc1ncnc(Oc2ccccc2Cl)c1F`, the AC50 was 24.8 µM (active).

As to `O=C(Nc1ccccc1-c1ccc(Cl)cc1)c1cccnc1Cl`, the compound was classed as inactive.

Consider `CCOc1nc(F)cc2nc(S(=O)(=O)Nc3c(Cl)cccc3Cl)nn12`, for which the half-maximal activity concentration (AC50) is 50 µM (active).

Regarding `CCOP(=S)(OCC)Oc1nc(Cl)n(C(C)C)n1`, the AC50 was 12.2 µM (active).

For `CCN(CC)c1nc(C)cc(OP(=S)(OC)OC)n1`, the compound was classed as inactive.

`COP(=S)(OC)SCn1nnc2ccccc2c1=O`: the compound was called inactive.

Turning to `CC(C)Nc1nc(Cl)nc(NC(C)C)n1`, the call was inactive.

Regarding `CC1(C)CCC(=Cc2ccc(Cl)cc2)C1(O)Cn1cncn1` (stereo not given), the compound was classed as inactive.

Consider `CCNP(=S)(OC)O/C(C)=C/C(=O)OC(C)C` (stereo not given), for which the compound was classed as inactive.

As to `CC1(C)CON(Cc2ccccc2Cl)C1=O`, the result was inactive.

Take `COP(=S)(OC)Oc1ccc([N+](=O)[O-])c(C)c1`: the compound was classed as inactive.

Take `CNC(=O)Oc1cccc2ccccc12`: the outcome was inactive.

With `CC(C)=CC1C(C(=O)OCc2coc(Cc3ccccc3)c2)C1(C)C` (stereo not given), the compound was called inactive.

As to `COC(=O)N(C(=O)N1CO[C@@]2(C(=O)OC)Cc3cc(Cl)ccc3C2=N1)c1ccc(OC(F)(F)F)cc1`, the AC50 was 47.9 µM (active).

`O=C(O)c1c(Cl)ccc2cc(Cl)cnc12`: the call was inactive.

Regarding `CCOc1cc(C(C)(C)C)ccc1C1COC(c2c(F)cccc2F)=N1` (stereo not given), the compound was classed as inactive.

For the compound `N#Cc1c[nH]cc1-c1cccc2c1OC(F)(F)O2`, the AC50 is 40.7 µM (active).

In the case of `Cc1c(COC(=O)[C@@H]2[C@H](/C=C(\Cl)C(F)(F)F)C2(C)C)cccc1-c1ccccc1`, the call was inactive.

`CCCN(CC)CC1COC2(CCC(C(C)(C)C)CC2)O1` (stereo not given): the outcome was inactive.

For the compound `Cc1ccc(N=CN(C)C=Nc2ccc(C)cc2C)c(C)c1`, the outcome was inactive.

For `CCCCC(C#N)(Cn1cncn1)c1ccc(Cl)cc1` (stereo not given), the call was inactive.

On to `Clc1cccc(C(Cl)(Cl)Cl)n1`, for which the compound was classed as inactive.

`Clc1nc(Cl)nc(Nc2ccccc2Cl)n1`: the result was inactive.

In the case of `CC(C)C1(C)N=C(c2ncccc2C(=O)O)NC1=O` (stereo not given), the compound was classed as inactive.

Turning to `Cn1c(-c2ccccc2)cc(-c2ccccc2)[n+]1C`, the AC50 is 34.5 µM (active).

`CC(C)N1C(=O)N(c2ccccc2)CSC1=NC(C)(C)C`: the concentration at half-maximal activity (AC50) was 81.4 µM (active).

On to `CN/C(=N\[N+](=O)[O-])NCc1cnc(Cl)s1`, for which the call was inactive.

Take `CC(C)(C)C(=O)C(Oc1ccc(Cl)cc1)n1cncn1` (stereo not given): the compound was called inactive.
